Screen size: about 2,200 compounds; about 530 (24%) were called active.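 The calls were made as follows: active = inhibition above a set limit at one or more concentrations of the dose series; inactive = inhibition under that limit at every dose.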 The list is a sample of the results. Entries with a potency or affinity are not part of this list.

A short description of this experiment: nmpC-GFP reporter counter-screen in S. Typhimurium, dose response, counter-screen for PhoP regulon inhibitor project, Salmonella Typhimurium, GFP fluorescence (AID 2401).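 Also: S. typhimurium with Mg-insensitive nmpC-GFP reporter grown at 10 µM Mg2+; drop in reporter fluorescence reflects general culture growth inhibition.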 The following applies: 4 h; series mostly up to 150 µM. (The purpose of a counterscreen is to sort out artefacts and off-target activity.)
In the case of `CN(c1ccccc1)S(=O)(=O)c1cc(C(=O)Nc2nc3ccccc3[nH]2)ccc1Cl`, the molecule was called inactive. The same measure for `O=C(CSc1nnnn1-c1ccccc1)CC(=O)Nc1ccc(Cl)cc1`: “inactive”. The same measure for `CCOC(=O)CSc1n[nH]c(NC(=O)c2cccc(C)c2)n1`: “inactive”; for `Cc1cccc(C(=O)NC(=S)Nc2ccc(N3CCOCC3)cc2)c1`: “inactive”. As for `CCn1cc(C(=O)O)c(=O)c2cc(F)c(N3CCN(C(=S)NC(=O)c4ccccc4Cl)CC3)cc21`, the molecule was called inactive.

Turning to `CCCS(=O)(=O)N1CCCC(C(=O)N2CCN(c3ccccn3)CC2)C1` (centres undefined), the call was inactive. Turning to `COc1cc(NC(=O)CSc2nnnn2Cc2ccc3c(c2)OCO3)cc(OC)c1`, the result was inactive. On to `Cc1cccc(-n2ncc3c(NCc4ccc5c(c4)OCO5)ncnc32)c1`, for which the call was inactive. The result for `O=C1Nc2ccccc2C(O)(C(=O)N2CCCCC2)N1c1ccccc1` (centres undefined) reads “inactive”; that for `Cc1cccnc1N(C(=O)Nc1ccccc1)C1=NCC(C)(C)S1`, “inactive”.

`Cc1nn(-c2ncc(C(F)(F)F)cc2Cl)c(=O)n1-c1cccc(Cl)c1`: the molecule was classed as inactive.

In the case of `CCCc1ccc(C(=O)CCC(=O)O)cc1`, the molecule was called inactive. The same measure for `COc1ccc(OC)c(C(C(=O)NCc2ccco2)N(C(=O)Cn2nnc3ccccc32)C(C)C)c1` (centres undefined): “inactive”. Take `COc1ccc(C2C=C(c3ccc(Cl)cc3)Nc3nc(NC(C)=O)nn32)cc1` (centres undefined): the outcome was inactive. As to `C=CCn1c(C)cc(C(=O)CSc2nc(N)cc(N)n2)c1C`, the outcome was inactive. As to `Cc1ccc(C(C(=O)NCc2ccco2)N(CCc2ccccc2)C(=O)Cn2nnc3ccccc32)o1` (centres undefined), the molecule was classed as inactive.

On to `O=C(CN1CCC(NC(=O)c2cccc(F)c2)CC1)NCc1ccccc1F`, for which the molecule was called inactive.

In the case of `CCCOc1ccc(C(=O)N2CCCC2C(=O)O)cc1` (centres undefined), the molecule was called inactive. In the case of `CCn1cc(C(=O)O)c(=O)c2cc(F)c(N3CCN(S(=O)(=O)c4ccc(NC(C)=O)cc4)CC3)cc21`, the outcome was inactive. The same measure for `CCCOc1ccc(C(=O)CCC(=O)OCC(=O)N2CC(=O)Nc3ccccc32)cc1`: “inactive”; for `COc1cccc(C2C3=C(Nc4[nH]n(-c5ccccc5)c(=O)c42)c2ccccc2C3=O)c1` (centres undefined): “inactive”. The same measure for `COC(=O)c1sc2ccccc2c1-n1cccc1C(=O)C(=O)Nc1ccc(Cl)cc1`: “inactive”; for `COc1cccc(-n2c(SCC(=O)Nc3ccc4c(c3)CCC4)nc3ccccc3c2=O)c1`: “inactive”. For the molecule `CCOC(=O)C(NC(=O)c1cccc(Cl)c1)(OCc1ccccc1)C(F)(F)F` (centres undefined), the molecule was classed as inactive. As for `COc1ccccc1CC1(C)NC(=O)N(CC(=O)N2CC(C)OC(C)C2)C1=O` (centres undefined), the result was inactive. Consider `Cn1c(NCc2cccs2)nc2ccccc21`, for which the outcome was inactive. Turning to `COc1ccc(OC)c(S(=O)(=O)N(C)CC(=O)N2CCc3ccccc3C2)c1`, the call was inactive. The same measure for `CCCC(=O)c1c[nH]c(C(=O)NCCCN2CCOCC2)c1`: “inactive”; for `O=S(=O)(Nc1ccc2ccccc2c1)c1ccccc1`: “inactive”.

Take `COc1ccc(N2CCN(C(=O)Nc3ccc(S(=O)(=O)N(C)C)cc3)CC2)cc1`: the outcome was inactive. The same measure for `CCc1nc2ccccc2c2nc3ccccc3n12`: “inactive”; for `COC(=O)c1ccc2c(=O)n(CCN3CCOCC3)c(SCC(=O)C(C)(C)C)nc2c1`: “inactive”; for `COC(=O)C1C(=O)C=C(N2CCOCC2)CC1(C)C` (centres undefined): “inactive”. The result for `CN(C)C(=O)c1cn(N(C)c2ncc(C(F)(F)F)cc2Cl)c(=O)c2ccccc12` reads “inactive”; that for `Cc1nc2ccccc2n1CC(=O)NCc1ccccc1`, “inactive”.

In the case of `CCOc1ccc(N/C=C/C(=O)c2ccc(OC)cc2)c([N+](=O)[O-])c1`, the result was inactive.

Consider `O=C(/C=C/c1ccco1)NC(=S)Nc1ccc(N2CCCC2)cc1`, for which the call was inactive. `O=C1CSC(=S)N1c1ccc(F)cc1`: the molecule was called inactive.

Regarding `O=C1N=c2ccccc2=C1c1[nH]c(=S)[nH]c1O`, the outcome was inactive. The result for `Cc1ccccc1-n1nc(-c2ccc(N)cc2)cc1N` reads “inactive”; that for `CC(=O)N(Cc1ccc(Cl)cc1)c1cnccn1`, “inactive”; that for `NCCCC[C@H]1CN=C(N)N1CCC12CC3CC(CC(C3)C1)C2`, “inactive”. The result for `CCN(c1ccc(OCC(=O)OCC(=O)Nc2ccc(F)c(F)c2F)cc1)S(=O)(=O)c1ccccc1` reads “inactive”; that for `COc1ccc2nc(SCC(=O)N(C)C3CCCCC3)c(C#N)cc2c1`, “inactive”. With `CC1CCC(NC(=O)C2c3ccccc3C(=O)N2Cc2cccs2)CC1` (centres undefined), the result was inactive.

For `Cc1ccc(Nc2nc(CSc3nnc(-c4ccc(F)cc4)n3C)cs2)cc1`, the call was inactive. In the case of `CCOc1ccc(NC(=O)Nc2cccs2)cc1`, the call was inactive. Turning to `CC(=O)c1sc(NC(=O)COc2ccc([N+](=O)[O-])cc2)nc1C`, the molecule was called inactive.

With `CCOC(=O)C1=C(C)NC(=O)NC1c1ccsc1` (centres undefined), the result was inactive. The result for `O=C1c2ccccc2C(=O)N1c1cccc(-c2csc(Nc3ccc4c(c3)OCO4)n2)c1` reads “inactive”; that for `COC(=O)Cn1cc(C(=O)c2ccco2)c2ccccc21`, “inactive”.

Consider `COC(=O)c1sccc1NC(=O)c1csc2c1CCCC2`, for which the result was inactive. The result for `COCCNC(=O)CSCc1c(F)cccc1Cl` reads “inactive”. The result for `Cn1ncc(Br)c1C(=O)NCc1cccs1` reads “inactive”.

Consider `CCOC(=O)c1cnc(SCC(=O)Nc2ccc(N3CCOCC3)c(Cl)c2)nc1N`, for which the molecule was called inactive.

Take `CCOC(=O)N1CCC(NC(=O)CCC(=O)c2ccccc2)CC1`: the outcome was inactive. The same measure for `CNC(=O)c1ccc(-c2ccc(F)cc2)s1`: “inactive”; for `CCCCOC(=O)CSc1nc2c(c(=O)[nH]c(=O)n2C)n1C/C=C(\C)Cl`: “inactive”; for `CCCN(CCC)CCCNS(=O)(=O)c1ccc2c(c1)oc(=O)n2C`: “inactive”. The result for `O=C1c2[nH]nc(-c3ccccc3O)c2C(c2ccc(F)cc2)N1Cc1ccco1` (centres undefined) reads “inactive”.

With `COc1ccc(NC(=O)CSc2nnc(-c3cccs3)n2Cc2ccco2)cc1OC`, the molecule was called inactive. The same measure for `COc1ccc(OC)c(C2C=C(C34CC5CC(CC(C5)C3)C4)NC(=S)N2)c1` (centres undefined): “inactive”. Take `Cc1cc(C)nc(/N=C(\N)Nc2ccc(SC(F)F)cc2)n1`: the molecule was classed as inactive. Turning to `CCn1c(Cc2ccccc2)nnc1SCC(=O)Nc1ccc(S(N)(=O)=O)cc1`, the molecule was classed as inactive. The result for `Cc1[nH][nH]c(=O)c1C(c1ccc(O)c([N+](=O)[O-])c1)c1c(C)[nH][nH]c1=O` reads “inactive”. In the case of `CCCc1[nH][nH]c(=O)c1C(c1ccc(Br)cc1)C(C#N)C#N` (centres undefined), the call was inactive. The same measure for `CN(CCC(=O)Nc1ccc(Br)cc1)Cc1ccccc1`: “inactive”. The same measure for `CCCc1nc2c(o1)CC(CC(C)SCC)CC2=O` (centres undefined): “inactive”; for `O=C(Nc1ccc(Cl)cc1)N1CC=CCC1`: “inactive”.
